Data: PubChem BioAssay
Unmarked numbers belong to inactive results. For some of these results: Measured potencies and affinities stand elsewhere. The source made the active and inactive calls. Unless noted, the rule behind the calls is not given here.

Key:
[1] = antimalarial activity against Dd2 strain (AID 2302;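 active = growth inhibition above 50% at the single 2 µM test dose, taken to imply half-maximal potency below 2 µM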;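 note: 0% = DMSO untreated growth and 100% = chloroquine plus artemisinin killed control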); details: P. falciparum Dd2 in RBCs, LDH growth readout, 72 h; at 2 µM; stronger effect = higher value
[2] = HepG2 cytotoxicity, primary screen, cytotoxicity control for P. falciparum antimalarial project, cell-based, ATP luminescence (AID 2303;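 active = inhibition above 50%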;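 note: 0% = DMSO wells and 100% = digitonin-killed cells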); details: HepG2 viability, 24-48 h, at 10 µM, stronger effect = higher value
[3] = molecular target: L-lactate dehydrogenase (Plasmodium falciparum (isolate CDC / Honduras)) (UniProt Q27743); experiment: PfLDH activity inhibition – cell lysate, 3D7 strain, counter-screen for P. falciparum growth inhibition project (AID 2304);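 note: 0% = vehicle and 100% = reference inhibitor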; details: P. falciparum 3D7 crude extract, LDH APAD/NBT absorbance; at 2 µM; stronger effect = higher value
Sequence of L-lactate dehydrogenase (Plasmodium falciparum (isolate CDC / Honduras)) (Q27743 whole entry, looked up): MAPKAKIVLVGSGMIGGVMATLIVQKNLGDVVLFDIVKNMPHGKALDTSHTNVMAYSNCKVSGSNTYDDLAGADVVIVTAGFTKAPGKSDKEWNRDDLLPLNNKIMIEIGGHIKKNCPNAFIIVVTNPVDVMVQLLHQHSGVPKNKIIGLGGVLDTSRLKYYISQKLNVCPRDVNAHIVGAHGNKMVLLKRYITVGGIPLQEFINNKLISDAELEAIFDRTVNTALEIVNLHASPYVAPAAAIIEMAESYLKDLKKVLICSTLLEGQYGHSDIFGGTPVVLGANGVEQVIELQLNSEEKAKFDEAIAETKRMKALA

[4] = inhibition of 3D7 malaria parasite growth – strain 3D7 (AID 2306);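 note: 0% = DMSO wells and 100% = chloroquine plus artemisinin control wells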; details: P. falciparum 3D7 erythrocytic growth, LDH absorbance, 72 h; at 2 µM; stronger effect = higher value
[5] = molecular target: Calcium-dependent protein kinase 1 (Plasmodium falciparum (isolate 3D7)) (UniProt P62344); experiment: PfCDPK1 kinase inhibitors, biochemical, TCAMS library (AID 1159585; cut-off not given, nearly all actives have IC50 up to about 0.98 µM;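 note: inhibitors leave more ATP so luminescence rises with inhibition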); details: recombinant PfCDPK1, Kinase-Glo ATP depletion luminescence
Sequence of Calcium-dependent protein kinase 1 (Plasmodium falciparum (isolate 3D7)) (P62344 whole entry, looked up): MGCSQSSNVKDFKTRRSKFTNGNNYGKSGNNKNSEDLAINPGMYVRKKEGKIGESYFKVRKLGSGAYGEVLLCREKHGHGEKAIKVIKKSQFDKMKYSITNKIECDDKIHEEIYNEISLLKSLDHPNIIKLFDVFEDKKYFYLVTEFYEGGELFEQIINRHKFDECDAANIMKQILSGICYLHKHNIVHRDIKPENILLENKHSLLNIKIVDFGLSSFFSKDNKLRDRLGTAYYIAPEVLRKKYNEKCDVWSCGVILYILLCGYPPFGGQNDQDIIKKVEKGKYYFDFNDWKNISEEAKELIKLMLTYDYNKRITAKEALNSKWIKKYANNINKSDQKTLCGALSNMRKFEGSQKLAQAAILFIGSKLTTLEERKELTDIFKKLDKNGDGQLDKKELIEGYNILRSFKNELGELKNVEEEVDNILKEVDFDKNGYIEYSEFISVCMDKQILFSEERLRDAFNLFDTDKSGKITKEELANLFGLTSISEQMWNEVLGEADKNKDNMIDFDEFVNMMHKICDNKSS

[6] = molecular target: Plasmodium falciparum protein kinase 6 (PK6, PF3D7_1337100) (UniProt Q8IDW1); experiment: PfPK6 kinase inhibitors, biochemical, TCAMS library (AID 1159586); details: recombinant PfPK6, Kinase-Glo ATP depletion luminescence
Sequence of Plasmodium falciparum protein kinase 6 (PK6, PF3D7_1337100) (Q8IDW1 1-305): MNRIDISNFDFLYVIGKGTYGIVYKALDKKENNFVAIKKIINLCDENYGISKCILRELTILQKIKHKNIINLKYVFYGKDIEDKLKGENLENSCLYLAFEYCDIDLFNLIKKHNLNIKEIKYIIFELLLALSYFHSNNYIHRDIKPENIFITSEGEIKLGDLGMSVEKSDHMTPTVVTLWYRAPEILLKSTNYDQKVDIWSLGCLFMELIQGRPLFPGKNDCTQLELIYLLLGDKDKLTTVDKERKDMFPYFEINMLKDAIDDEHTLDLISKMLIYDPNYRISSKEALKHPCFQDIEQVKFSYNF

[7] = molecular target: Protein kinase 7 (PK7), Plasmodium falciparum 3D7 (PF3D7_0213400) (UniProt Q7YTF7); experiment: inhibition of Plasmodium PK7 catalytic activity – biochemical, TCAMS antimalarial set, Kinase-Glo luminescence (AID 1159587); details: recombinant PfPK7, Kinase-Glo ATP depletion luminescence
Sequence of Protein kinase 7 (PK7), Plasmodium falciparum 3D7 (PF3D7_0213400) (Q7YTF7 1-343): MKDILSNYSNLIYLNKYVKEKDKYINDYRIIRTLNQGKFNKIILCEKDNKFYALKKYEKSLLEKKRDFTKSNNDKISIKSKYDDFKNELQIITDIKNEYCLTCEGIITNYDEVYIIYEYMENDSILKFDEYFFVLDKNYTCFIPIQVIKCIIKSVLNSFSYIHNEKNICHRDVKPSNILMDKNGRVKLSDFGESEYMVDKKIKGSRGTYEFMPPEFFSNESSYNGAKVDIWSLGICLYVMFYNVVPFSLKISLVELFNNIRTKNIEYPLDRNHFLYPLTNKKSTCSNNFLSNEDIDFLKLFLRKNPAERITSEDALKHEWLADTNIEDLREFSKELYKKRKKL

[8] = molecular target: Calcium-dependent protein kinase 4 (Plasmodium falciparum (isolate 3D7)) (UniProt Q8IBS5); experiment: PfCDPK4 kinase inhibitors, biochemical, TCAMS library (AID 1159588; cut-off not given, nearly all actives have IC50 up to about 0.91 µM); details: recombinant PfCDPK4, Kinase-Glo ATP depletion luminescence
Sequence of Calcium-dependent protein kinase 4 (Plasmodium falciparum (isolate 3D7)) (Q8IBS5 whole entry, looked up): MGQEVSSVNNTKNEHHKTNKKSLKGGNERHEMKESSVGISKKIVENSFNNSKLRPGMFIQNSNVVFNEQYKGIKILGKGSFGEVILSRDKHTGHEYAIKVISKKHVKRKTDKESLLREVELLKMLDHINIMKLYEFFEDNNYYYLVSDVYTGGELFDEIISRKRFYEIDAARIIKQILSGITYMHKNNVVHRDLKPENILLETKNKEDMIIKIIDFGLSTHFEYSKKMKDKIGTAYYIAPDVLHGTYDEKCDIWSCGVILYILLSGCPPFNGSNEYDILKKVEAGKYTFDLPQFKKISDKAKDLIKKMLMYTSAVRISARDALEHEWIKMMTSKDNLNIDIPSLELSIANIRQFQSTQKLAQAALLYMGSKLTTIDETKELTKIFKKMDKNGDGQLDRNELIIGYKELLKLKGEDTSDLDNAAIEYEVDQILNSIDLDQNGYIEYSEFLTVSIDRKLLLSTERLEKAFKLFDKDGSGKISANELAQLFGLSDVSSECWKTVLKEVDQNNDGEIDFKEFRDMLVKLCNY

CCCN1CCC(c2c[nH]c3ccc(NC(=O)Nc4cccc(Cl)c4Cl)cc23)CC1
growth inhibition [1]: 17%
inhibition [2]: 30%
inhibition [3]: 2%
growth inhibition [4]: 100% (active)
outcome [5]: inactive
outcome [6]: inactive
outcome [7]: inactive
outcome [8]: inactive

CC(=O)c1ccc(O)c(CC(O)CO)c1 (stereo not drawn)
growth inhibition [1]: -1%
inhibition [2]: 3%
inhibition [3]: 4%
growth inhibition [4]: 100% (active)
outcome [5]: inactive
outcome [6]: inactive
outcome [7]: inactive
outcome [8]: inactive

CC(C)NCc1cccc(-c2cccc(NC(=O)c3ccc(C#N)cc3)c2)c1
growth inhibition [1]: 20%
inhibition [2]: 18%
inhibition [3]: 0%
growth inhibition [4]: 97% (active)
outcome [5]: inactive
outcome [6]: inactive
outcome [7]: inactive
outcome [8]: inactive

COc1ccc(Nc2ncc3c(-c4cccc(NC(=O)Cc5ccncc5)c4)c[nH]c3n2)cc1OC
growth inhibition [1]: 87% (active)
inhibition [2]: 23%
inhibition [3]: 1%
growth inhibition [4]: 99% (active)
outcome [5]: inactive
outcome [6]: inactive
outcome [7]: inactive
outcome [8]: inactive

COc1ccc(-c2cccc(NC(=O)c3cccc(C#N)c3)c2)cc1CN1CCC(O)CC1
growth inhibition [1]: 13%
inhibition [2]: 30%
inhibition [3]: -3%
growth inhibition [4]: 97% (active)
outcome [5]: inactive
outcome [6]: inactive
outcome [7]: inactive
outcome [8]: inactive

CC1CCN(Cc2c(O)ccc3c(=O)c(-c4nc5ccccc5s4)c(N)oc23)CC1
growth inhibition [1]: 99% (active)
inhibition [2]: 2%
inhibition [3]: -6%
growth inhibition [4]: 98% (active)
outcome [5]: inactive
outcome [6]: inactive
outcome [7]: inactive
outcome [8]: inactive

Cc1cc(N2CCNCC2)c2cc(NC(=O)Nc3ccc(Cl)c(Cl)c3)ccc2n1
growth inhibition [1]: 86% (active)
inhibition [2]: 23%
inhibition [3]: -2%
growth inhibition [4]: 100% (active)
outcome [5]: inactive
outcome [6]: inactive
outcome [7]: inactive
outcome [8]: inactive

O=C(O)Cc1ccc(-c2c[nH]c3ncc(-c4cccc5ncccc45)cc23)cc1
growth inhibition [1]: 0%
inhibition [2]: 7%
inhibition [3]: 1%
growth inhibition [4]: 95% (active)
outcome [5]: inactive
outcome [6]: inactive
outcome [7]: inactive
outcome [8]: inactive

c1ccc(CCNc2ccnc(Nc3ccc4n[nH]nc4c3)n2)cc1
growth inhibition [1]: 95% (active)
inhibition [2]: 33%
inhibition [3]: -4%
growth inhibition [4]: 101% (active)
outcome [5]: inactive
outcome [6]: inactive
outcome [7]: inactive
outcome [8]: inactive

NC1CCN(Cc2ccc(-c3ccc(-c4nc5ccc(F)cc5[nH]4)s3)cc2)C1 (stereo not drawn)
growth inhibition [1]: 98% (active)
inhibition [2]: 32%
inhibition [3]: 3%
growth inhibition [4]: 100% (active)
outcome [5]: inactive
outcome [6]: inactive
outcome [7]: inactive
outcome [8]: inactive

O=C(NCCCCN1CCC(c2nc3ccccc3s2)CC1)c1cc2ccccc2[nH]1
growth inhibition [1]: 64% (active)
inhibition [2]: 43%
inhibition [3]: -5%
growth inhibition [4]: 86% (active)
outcome [5]: inactive
outcome [6]: inactive
outcome [7]: inactive
outcome [8]: inactive

Cc1ccc(CNC(=O)[C@H](Cc2ccccc2)Nc2cc(C)nc(NCC3CCCCC3)n2)cc1
growth inhibition [1]: 89% (active)
inhibition [2]: -10%
inhibition [3]: 0%
growth inhibition [4]: 101% (active)
outcome [5]: inactive
outcome [6]: inactive
outcome [7]: inactive
outcome [8]: inactive

Cc1nc2nc(N)nc(N)c2c(C)c1Cc1cccc(C#N)c1
growth inhibition [1]: 1%
inhibition [2]: 64% (active)
inhibition [3]: 1%
growth inhibition [4]: 97% (active)
outcome [5]: inactive
outcome [6]: inactive
outcome [7]: inactive
outcome [8]: inactive

O=C(Nc1ccc(Cl)cc1)Nc1ccc2nonc2c1
growth inhibition [1]: 77% (active)
inhibition [2]: -25%
inhibition [3]: -4%
growth inhibition [4]: 94% (active)
outcome [5]: inactive
outcome [6]: inactive
outcome [7]: inactive
outcome [8]: inactive

COc1ccc2c(NN=Cc3cccc(C)n3)ccnc2c1
growth inhibition [1]: 51% (active)
inhibition [2]: -12%
inhibition [3]: 3%
growth inhibition [4]: 96% (active)
outcome [5]: inactive
outcome [6]: inactive
outcome [7]: inactive
outcome [8]: inactive

CCOc1ccc(NC(=O)c2ccc(CN3CCCN(Cc4cccc(O)c4)CC3)cc2)cc1
growth inhibition [1]: 9%
inhibition [2]: 44%
inhibition [3]: 0%
growth inhibition [4]: 85% (active)
outcome [5]: inactive
outcome [6]: inactive
outcome [7]: inactive
outcome [8]: inactive

N#Cc1ccc2c(c1)CCN(CCC1CCC(NC(=O)/C=C/c3ccc(F)c4ccccc34)CC1)CC2 (stereo not drawn)
growth inhibition [1]: 19%
inhibition [2]: 29%
inhibition [3]: -2%
growth inhibition [4]: 95% (active)
outcome [5]: inactive
outcome [6]: inactive
outcome [7]: inactive
outcome [8]: inactive

CN(C)CCCOc1cccc(NC(=O)Nc2ccc(Cl)c(Cl)c2)c1
growth inhibition [1]: 8%
inhibition [2]: 6%
inhibition [3]: -1%
growth inhibition [4]: 90% (active)
outcome [5]: inactive
outcome [6]: inactive
outcome [7]: inactive
outcome [8]: inactive

Cn1c(O)c(N=NC(=S)N2CCOCC2)c2ccccc21
growth inhibition [1]: 54% (active)
inhibition [2]: 57% (active)
inhibition [3]: 6%
growth inhibition [4]: 95% (active)
outcome [5]: inactive
outcome [6]: inactive
outcome [7]: inactive
outcome [8]: inactive

CCOc1ccc(C(=O)Nc2cc(Br)c3c(c2)CNCC3)cc1C#N
growth inhibition [1]: 32%
inhibition [2]: 17%
inhibition [3]: -6%
growth inhibition [4]: 97% (active)
outcome [5]: inactive
outcome [6]: inactive
outcome [7]: inactive
outcome [8]: inactive

O=C(Nc1ccc(Cl)c(Cl)c1)Nc1ccc2nccc(N3CCN(Cc4ccccc4)CC3)c2c1
growth inhibition [1]: 100% (active)
inhibition [2]: 31%
inhibition [3]: 1%
growth inhibition [4]: 101% (active)
outcome [5]: inactive
outcome [6]: inactive
outcome [7]: inactive
outcome [8]: inactive

CCCCCCC(C)c1cc(OCCN(CC)CC)c2c(c1)OC(C)(C)C=C2c1ccncc1 (stereo not drawn)
growth inhibition [1]: 71% (active)
inhibition [2]: 14%
inhibition [3]: -1%
growth inhibition [4]: 90% (active)
outcome [5]: inactive
outcome [6]: inactive
outcome [7]: inactive
outcome [8]: inactive

O=S1C(Cl)=C(c2ccc(Cl)cc2)c2ccc(Cl)cc21 (stereo not drawn)
growth inhibition [1]: 99% (active)
inhibition [2]: 33%
inhibition [3]: 1%
growth inhibition [4]: 91% (active)
outcome [5]: inactive
outcome [6]: inactive
outcome [7]: inactive
outcome [8]: inactive

CC(C)c1ccc(NC(=O)NC2CCN(CCCCCNC(=O)/C=C/c3ccc(Cl)c(Cl)c3)CC2)cc1
growth inhibition [1]: 19%
inhibition [2]: -5%
inhibition [3]: -2%
growth inhibition [4]: 100% (active)
outcome [5]: inactive
outcome [6]: inactive
outcome [7]: inactive
outcome [8]: inactive

CCN(CCNC(=O)Nc1cc(C(F)(F)F)cc(C(F)(F)F)c1)c1cccc(C)c1
growth inhibition [1]: 100% (active)
inhibition [2]: -3%
inhibition [3]: 4%
growth inhibition [4]: 98% (active)
outcome [5]: inactive
outcome [6]: inactive
outcome [7]: inactive
outcome [8]: inactive

COc1ccc2ncc(F)c(CCN3CCC(NCc4cnc5c(c4)NC(=O)CS5)CC3)c2c1
growth inhibition [1]: 16%
inhibition [2]: 16%
inhibition [3]: 3%
growth inhibition [4]: 99% (active)
outcome [5]: inactive
outcome [6]: inactive
outcome [7]: inactive
outcome [8]: inactive

CCn1c(Sc2ccc([N+](=O)[O-])c(C#N)c2)nnc1-c1ccc(Cl)cc1
growth inhibition [1]: 7%
inhibition [2]: 2%
inhibition [3]: -2%
growth inhibition [4]: 93% (active)
outcome [5]: inactive
outcome [6]: inactive
outcome [7]: inactive
outcome [8]: inactive

CC(C)c1nc(N2CCN(C(=S)NCc3ccccc3)CC2)c(C#N)c2c1COC(C)(C)C2
growth inhibition [1]: 100% (active)
inhibition [2]: -7%
inhibition [3]: 6%
growth inhibition [4]: 99% (active)
outcome [5]: inactive
outcome [6]: inactive
outcome [7]: inactive
outcome [8]: inactive

CC(Sc1nc2sccc2c(=O)n1C)C(=O)Nc1ccc2c(c1)OCO2 (stereo not drawn)
growth inhibition [1]: 100% (active)
inhibition [2]: 5%
inhibition [3]: 4%
growth inhibition [4]: 100% (active)
outcome [5]: inactive
outcome [6]: inactive
outcome [7]: inactive
outcome [8]: inactive

COc1cc(F)c2ncc(Cl)c([C@@H](O)CN3CCC(NCc4cc5c(cn4)OCCO5)CC3)c2c1
growth inhibition [1]: 100% (active)
inhibition [2]: 11%
inhibition [3]: 2%
growth inhibition [4]: 101% (active)
outcome [5]: inactive
outcome [6]: inactive
outcome [7]: inactive
outcome [8]: inactive

N#Cc1ccc(NC(=O)Nc2ccc3c(c2)CCN(C2CCC2)CC3)cc1
growth inhibition [1]: 11%
inhibition [2]: 6%
inhibition [3]: -8%
growth inhibition [4]: 96% (active)
outcome [5]: inactive
outcome [6]: inactive
outcome [7]: inactive
outcome [8]: inactive

Cc1c(CN2CCCCC2)cccc1OCCCNc1nc(NCCc2ccc(O)cc2)nc(N2CCNCC2)n1
growth inhibition [1]: 23%
inhibition [2]: 26%
inhibition [3]: 3%
growth inhibition [4]: 101% (active)
outcome [5]: inactive
outcome [6]: inactive
outcome [7]: inactive
outcome [8]: inactive

CCc1cn(C)c2c(N3CCCC3=O)cc(C(=O)N[C@@H](Cc3ccccc3)[C@H](O)CNCc3cccc(OC)c3)cc12
growth inhibition [1]: 97% (active)
inhibition [2]: 7%
inhibition [3]: 0%
growth inhibition [4]: 96% (active)
outcome [5]: inactive
outcome [6]: inactive
outcome [7]: inactive
outcome [8]: inactive

Cc1ccc(CNC(=O)[C@H](CC(C)C)Nc2cc(C)nc(NCc3ccccc3C)n2)cc1
growth inhibition [1]: 35%
inhibition [2]: 3%
inhibition [3]: 1%
growth inhibition [4]: 87% (active)
outcome [5]: inactive
outcome [6]: inactive
outcome [7]: inactive
outcome [8]: inactive

FC(F)(F)c1ccc2nc(-c3ccc(-c4cccc(CN5CCN(CCN6CCOCC6)CC5)c4)cc3)[nH]c2c1
growth inhibition [1]: 77% (active)
inhibition [2]: 47%
inhibition [3]: -6%
growth inhibition [4]: 98% (active)
outcome [5]: inactive
outcome [6]: inactive
outcome [7]: inactive
outcome [8]: inactive

CN1CCN(CC(O)CNC(=O)Nc2ccc(Cl)cc2)CC1 (stereo not drawn)
growth inhibition [1]: 98% (active)
inhibition [2]: 1%
inhibition [3]: -3%
growth inhibition [4]: 99% (active)
outcome [5]: inactive
outcome [6]: inactive
outcome [7]: inactive
outcome [8]: inactive

CCNC(=O)Nc1cccc(-c2cccc(-c3nc4ccc(C(F)(F)F)cc4[nH]3)c2)c1
growth inhibition [1]: 32%
inhibition [2]: 50% (active)
inhibition [3]: 2%
growth inhibition [4]: 91% (active)
outcome [5]: inactive
outcome [6]: inactive
outcome [7]: inactive
outcome [8]: inactive

Fc1ccccc1C=NNc1ccnc2ccc(C(F)(F)F)cc12
growth inhibition [1]: 61% (active)
inhibition [2]: 5%
inhibition [3]: 3%
growth inhibition [4]: 100% (active)
outcome [5]: inactive
outcome [6]: inactive
outcome [7]: inactive
outcome [8]: inactive

O=C(C=Cc1ccc(Cl)c(Cl)c1)NCCCCCN1CCC(CCNS(=O)(=O)c2ccc(F)cc2)CC1
growth inhibition [1]: -5%
inhibition [2]: 36%
inhibition [3]: 2%
growth inhibition [4]: 88% (active)
outcome [5]: inactive
outcome [6]: inactive
outcome [7]: inactive
outcome [8]: inactive

CCCc1cn2c3c(cc(C(=O)N[C@@H](Cc4ccccc4)[C@H](O)CNC4CCOCC4)cc13)N(CC)S(=O)(=O)CC2
growth inhibition [1]: 98% (active)
inhibition [2]: 2%
inhibition [3]: -2%
growth inhibition [4]: 97% (active)
outcome [5]: inactive
outcome [6]: inactive
outcome [7]: inactive
outcome [8]: inactive

c1cncc(CCNCc2cccc(-c3ccc(-c4nc5ccccc5[nH]4)s3)c2)c1
growth inhibition [1]: 97% (active)
inhibition [2]: 8%
inhibition [3]: -1%
growth inhibition [4]: 100% (active)
outcome [5]: inactive
outcome [6]: inactive
outcome [7]: inactive
outcome [8]: inactive
